Experimental data published in PubChem BioAssay AID651965 (National Center for Advancing Translational Sciences (NCATS), 2013).
In all, about 340,000 compounds went through this assay and about 6,400 (1.9%) were called active. Where a call stands in place of a potency, no number is given. Another 4% or so got no clear call; they are omitted. Calls follow the shape of the dose curve; as a rule, active = well fitted falling curve with a large enough effect; inconclusive = small, poorly fitted or top-dose-only effect; inactive = no such curve, though single readings can be large or run the other way. The full list was thinned out, with actives kept by preference.

Target: ATP-dependent Clp protease proteolytic subunit (Bacillus subtilis (strain 168)) (UniProt P80244)
Test: qHTS Assay for Activators of ClpP; also: the source files actives as falling curves though it sought activators and does not explain the sign; nearly all actives have a fitted effect of over 65% in size
Conditions: purified B. subtilis ClpP, FRET peptide cleavage, 20 min; series mostly up to 57.5 µM
In short: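 Buffer: 100 mM Tris/HCl pH8, 100 mM KCl, 0.05% low protease BSA, 2.5% glycerol, 0.01% Tween-20. ClpP 10 microg/mL final; 20 min RT; delta FRET normalized to ADEP and DMSO controls.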
Potency is read from the fitted curve at half-maximal effect.

Sequence of ATP-dependent Clp protease proteolytic subunit (Bacillus subtilis (strain 168)) (P80244 whole entry, looked up): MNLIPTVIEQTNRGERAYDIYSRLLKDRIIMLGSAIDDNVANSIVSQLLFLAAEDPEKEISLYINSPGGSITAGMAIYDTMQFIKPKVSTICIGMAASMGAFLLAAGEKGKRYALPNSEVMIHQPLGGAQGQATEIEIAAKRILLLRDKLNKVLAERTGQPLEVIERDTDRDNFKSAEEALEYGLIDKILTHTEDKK

| SMILES | Potency |
| --- | --- |
| O=C(NNc1ncnc2c1cnn2-c1ccccc1)c1ccco1 | inactive |
| O=C(NCCCO)c1nn(-c2ccc(Cl)cc2)nc1CO | 14.1 µM (active) |
| O=C(COc1ccccc1Cl)Nc1ccc2nc(SCC(=O)N3CCCC3)sc2c1 | inactive |
| CC(=O)Nc1ccc(NC(=O)COc2ccc(-c3ccccc3)cc2)cc1 | inactive |
| NC(=O)Cc1ccc2c(c1)[nH]c1ccccc12 | inactive |
| CC(C)(C(=O)N1CCC1(C)C(=O)NS(=O)(=O)c1ccc(Br)cc1)c1ccccc1 (stereo unspecified) | inactive |
| O=C(Cn1nc(Cc2cccnc2)c2ccccc2c1=O)N1CCN(c2ccccc2F)CC1 | inactive |
| CCc1nc2ccc(C(=O)NC3CCN(Cc4ccccc4)CC3)cn2c1N(C)CCN1CCOCC1 | inactive |
| O=C(CSc1nc2c(cnn2-c2ccc(F)cc2)c(=O)[nH]1)N1CCCCCC1 | inactive |
| OC[C@@H]1CN(Cc2ccncc2)C[C@H](n2cnc3c(N4CCN(c5ccccc5)CC4)ncnc32)O1 | inactive |
| O=C(COc1ccccc1Cl)N1N=C(c2cccs2)CC1c1ccco1 (stereo unspecified) | inactive |
| Cc1cccc(N2CCN(C(=O)c3cnn4c(C(F)F)cc(-c5ccccc5)nc34)CC2)c1C | inactive |
| CCOC(=O)[C@]12CCCC=C1N(CCC1=CCCCC1)C(=O)[C@H](CC(=O)N1CCN(C(=O)c3ccco3)CC1)C2 | inactive |
| COc1ccc(-c2ccc3[nH]c4c(c3c2)CCN2C[C@H]3[C@H](C)ON(C)[C@H]3C[C@@H]42)cc1 | inactive |
| CN(C(=N)N)c1ccc(/C=C2\C=Cc3ccccc32)cc1 | inactive |
| COc1ccc(C(O)c2nc(-c3ccc4c(c3)OCO4)cs2)cc1 (stereo unspecified) | inactive |
| CCCCCNC(=O)C1C(=O)Nc2ccccc2C(=O)N1C(C)(C)C (stereo unspecified) | inactive |
| COc1nc(N=C(N)N)nc2c(C)cccc12 | 3.16 µM (active) |
| CCCNC(=O)c1cc2c(c(-c3cccc(-c4ccc(C#N)cc4)c3)n1)[C@@H](CCO)N(C(=O)CC)C2 | inactive |
| CCC(=O)Nc1cccc(-c2nc3cc(C)ccc3o2)c1 | inactive |
| CCN1CCCC1Cn1cnc2c([nH]c3cc(OC)ccc32)c1=O (stereo unspecified) | inactive |
| Cn1c(=NC(=O)CSCC(=O)N2CCCCC2)sc2ccccc21 | 35.5 µM (active) |
| COC(=O)c1c(C)cc(O)c(C)c1O | inactive |
| CN(C)c1ccc(C=Nc2ccc(/C=C/c3ccnc4ccccc34)cc2)cc1 | inactive |
| CCC(=O)N1CCCC1(C)C(=O)Nc1ccc2c(c1)CCN2C(C)=O (stereo unspecified) | inactive |
| CC(C)N=C1CCCC1C(=S)SSC(=S)C1CCCC1=NC(C)C (stereo unspecified) | inactive |

| SMILES | Potency |
| --- | --- |
| CCN(CCCNC(=O)c1cc2c(=O)n(CC)c3ccccc3c2s1)Cc1ccccc1 | 3.55 µM (active) |
| Cc1nn(CC(=O)N2CCN(c3cccc(C(F)(F)F)c3)CC2)c(=O)c2cc3sccc3n12 | inactive |
| CCN1CCCC1CNC(=O)c1cc2cc(OC)c(OC)cc2[nH]1 (stereo unspecified) | inactive |
| CCOC(=O)C1(C)CCCN(C(=O)c2cccc(Cl)c2)C1 (stereo unspecified) | inactive |
| CCCc1nc2ccccc2c(=O)n1NC(=O)c1c(O)c2ccccc2[nH]c1=O | inactive |
| c1ccc(CCc2ccccn2)cc1 | inactive |
| COc1ccccc1-c1cc2nc(NCc3cccc(Cl)c3)ccn2n1 | inactive |
| O=c1[nH][nH]c2c1[C@H](c1ccc(Cl)cc1)O[C@H](CCc1ccccc1)C2 | inactive |
| C=CCOc1ccccc1CNn1c(C)n[nH]c1=S | inactive |
| COC(=O)c1ccc2nc(-c3cccc(Br)c3)c(Cc3ccc(OC)cc3C)n2c1 | inactive |
| CCOC(=O)[C@]12CCC=C1N(Cc1ccco1)C(=O)[C@H](CC(=O)N1CCSCC1)C2 | inactive |
| CCOC(=O)c1ccc(Nc2cc3ccccc3c(=O)[nH]2)cc1 | inactive |
| CCOC(=O)CSc1nnc(CNC(=O)c2ccco2)n1-c1ccc(F)cc1 | inactive |
| CC1CCCN(c2nc3c(S(=O)(=O)c4ccc(C(C)C)cc4)nnn3c3ccsc23)C1 (stereo unspecified) | inactive |
| CCOc1ccc(NC(=O)c2c(NC(=O)Cc3ccccc3)sc3c2CCCCC3)cc1 | inactive |
| CC(C)(C)c1ccc(C(=O)C[N+]2(C)CCCc3ccccc32)cc1 (stereo unspecified) | inactive |
| COc1ccc(S(=O)(=O)N(C)C[C@H]2OCc3cnnn3CCCC(=O)N([C@H](C)CO)C[C@H]2C)cc1 | inactive |
| Cc1cccc(C(=O)Nc2ccc(-c3nc4ncccc4o3)cc2C)c1 | 35.5 µM (active) |
| Cc1nc2ccn(Cc3cccnc3)c(=O)c2cc1C(=O)N1CCN(c2ccccc2F)CC1 | 25.1 µM (active) |
| CN1CCc2c(sc3c2c(NCc2ccco2)nc2nnnn23)C1 | 17.8 µM (active) |
| NS(=O)(=O)c1ccc(NC(=O)COC(=O)c2ccco2)cc1 | inactive |
| COc1ccc(CCNC(=O)Nc2ccc3c(c2)c(=O)n(C)n3C)cc1OC | inactive |
| Cc1c(C)n(Cc2ccc(Cl)cc2)c2ccc(C(=O)NCCc3ccc(S(N)(=O)=O)cc3)cc12 | 14.1 µM (active) |
| CCCSc1nc(NCc2ccco2)c2c3c(sc2n1)COC(C)(CC)C3 (stereo unspecified) | inactive |
| CCc1nc2c(OCc3ccc(C(F)(F)F)cc3)cccn2c1N(C)C(=O)CC(C)C | inactive |
| O=S1(=O)CC(N2CCSCC2)CN1Cc1cn(Cc2cccc(Cl)c2)nn1 (stereo unspecified) | inactive |

| SMILES | Potency |
| --- | --- |
| CC1(C)CC(=O)c2cc(OCC(=O)NCC3CCCO3)ccc2O1 (stereo unspecified) | 11.2 µM (active) |
| O=C(Nc1ccc(Cl)cc1)c1cnn2c1NC(=C1CC1)C=C2C(F)F | inactive |
| O=C(Nc1cccc2cccnc12)c1ccc2sc([C@H]3C[C@H](O)[C@@H](CO)O3)nc2c1 | inactive |
| Cn1c(NC(=O)c2ccccc2)nc2ccccc21 | inactive |
| CCSC1(SCC)N=C(N)C2(C#N)C(c3ccccc3)NC(C)=CC12C#N (stereo unspecified) | 15.8 µM (active) |
| O=C(Cn1c(=O)n(-c2ccc(F)cc2)c(=O)c2sc3ccccc3c21)NC1CCCC1 | inactive |
| CCC(=O)Nc1ccc2nc(SCC(=O)N3CCc4ccccc43)sc2c1 | inactive |
| Cc1ccc(C2=N/C(=C\c3ccc(OS(=O)(=O)c4ccc(C)cc4)cc3)C(=O)O2)cc1 | inactive |
| CCc1ccc(-c2cc(C(=O)NCc3ccco3)c3ccccc3n2)s1 | 28.2 µM (active) |
| Cc1cc(=O)oc2cc(NC(=O)C(C)Oc3ccccc3)ccc12 (stereo unspecified) | 28.2 µM (active) |
| C[C@H](NC(=O)[C@@H]1CCCN1C(=O)[C@@H]1CCCN1C(=O)c1ccccc1)c1ccccc1 | inactive |
| COc1cccc(-c2nnc(SCCOc3ccc4c(C)cc(=O)oc4c3)o2)c1 | 28.2 µM (active) |
| COCCCNC(=S)N1CCN(c2nc(-c3cccc(OC)c3)cs2)CC1 | inactive |
| CC(C)CN1CCC1(C)C(=O)Nc1ccc(OC(F)F)cc1 (stereo unspecified) | inactive |
| COCCCn1cc(CN2CC(N(C)C)CS2(=O)=O)nn1 (stereo unspecified) | inactive |
| Cc1nc2sccn2c(=O)c1S(=O)(=O)NCCc1ccccc1 | inactive |
| CSCCC(c1nnnn1Cc1ccccc1)N1CCN(C/C=C/c2ccccc2)CC1 (stereo unspecified) | inactive |
| CCN(CC)c1ncnc2c1ncn2[C@H]1CN(Cc2cccs2)C[C@@H](CO)O1 | inactive |
| CCc1ccccc1OCCSc1nc(-c2cccs2)nc2cc(=O)[nH]n12 | inactive |
| C[C@@H]1CN([C@@H](C)CO)C(=O)CCCn2nncc2CO[C@H]1CN(C)Cc1ccc(C(F)(F)F)cc1 | inactive |
| Cc1noc(C)c1-c1ccc(C(=O)NCc2ccncc2)c2occc12 | inactive |
| CC(C)n1c(CN2CCN(Cc3ccccc3)CC2)nc2ccccc21 | inactive |
| COCCCNc1ccn2nc(-c3ccc(CC(C)C)cc3)cc2n1 | inactive |
| Cc1ccc([C@H]2C[C@H](O)[C@@H](n3cc(COC(=O)c4ccccc4)nn3)CN2CC2CCCCC2)cc1 | inactive |
| Cc1nn(-c2ccccc2)c(Cl)c1/C=C/C(=O)c1ccc(O)cc1 | inactive |
| O=C(/C=C/c1cccs1)NCc1cccnc1 | 35.5 µM (active) |

| SMILES | Potency |
| --- | --- |
| Cn1c(=NC(=O)c2ccc3c(c2)OCCO3)sc2cc(S(C)(=O)=O)ccc21 | 12.6 µM (active) |
| CCCCN1CC(N2CCN(Cc3cccc(C)c3)CC2)CS1(=O)=O (stereo unspecified) | inactive |
| OCC(O)C(O)C(O)C(O)C=Nc1ccc(/C=C/c2ccnc3ccccc23)cc1 (stereo unspecified) | inactive |
| C/C=C/NNC(=O)Cc1ccc(OC)cc1 | inactive |
| CCC(=O)N(Cc1cc2ccccc2[nH]c1=O)c1ccc(OC)cc1 | inactive |
| COc1ccc(S(=O)(=O)N2CCCCC2c2cc(C(=O)NCc3ccc(F)cc3)no2)cc1 (stereo unspecified) | inactive |
| O=C(Nc1ccc2nc(SCC(=O)N3CCc4ccccc43)sc2c1)c1ccccc1F | inactive |
| CCc1nnc(NC(=O)CCN(c2ccc(C)cc2)S(=O)(=O)c2ccccc2)s1 | inactive |
| CN(C)S(=O)(=O)c1cccc(NC(=O)COC(=O)C2(c3ccccc3F)CCCC2)c1 | inactive |
| CCOC(=O)[C@]12CCCC=C1N(Cc1ccc(Cl)cc1Cl)C(=O)[C@H](CC(=O)N1CCCCC1)C2 | inactive |
| CCCCOc1ccc(NC(=O)c2cc3c(n(-c4ccc(Cl)cc4)c2=O)CCCC3=O)cc1 | inactive |
| O=C(N/N=C\c1ccc(Br)cc1)c1ccc(Cn2cccn2)o1 | 25.1 µM (active) |
| COc1ccc(CC(N)c2csc(NC(=O)Cc3ccccc3)n2)cc1 (stereo unspecified) | inactive |
| Cc1cccc(N(CC(=O)Nc2ccc(-c3nc4ccc(C)cc4s3)cc2)S(C)(=O)=O)c1 | 15.8 µM (active) |
| O=C(NCc1ccc(F)cc1)c1cc(C2CCCCN2C(=O)c2ccccn2)on1 (stereo unspecified) | inactive |
| CCOC(=O)c1c(NC(=O)c2cc(-c3ccc(Cl)cc3)on2)sc2c1CCCC2 | inactive |
| C[C@@H]1CN([C@@H](C)CO)C(=O)c2cc(Br)cnc2O[C@H]1CN(C)Cc1ccc(-c2ccccc2)cc1 | inactive |
| O=C(O)Cc1ccc(NCc2ccccc2Cl)cc1 | 8.91 µM (active) |
| COc1ccc(CCNc2nc(-c3ccc(Cl)cc3)cc(C(F)(F)F)n2)cc1OC | inactive |
| COc1ccc(C2=Nc3ccccc3NC(=O)C2N(C(=O)c2cc3ccccc3[nH]2)c2ccccc2)cc1 (stereo unspecified) | inactive |
| CC(C)(C)OC(=O)N(Cc1ccccc1)Cc1ccc(OCc2cccc(NC(=O)c3ccccc3)c2)cc1 | inactive |
| COc1ccc(CN(Cc2ccccc2)C(=O)c2ccc(O)cc2)cc1COc1ccc(NC(C)=O)cc1 | inactive |
| CC(C)C(C)NC(=O)COc1ncnc2ccccc12 (stereo unspecified) | 11.2 µM (active) |
